Screens from PubChem BioAssay.
Sfp inh: blocks B. subtilis Sfp PPTase activity | Biochemical Sfp PPTase activity, qHTS | Potency, µM, without a hit: largest response in the series, negative = inhibition, usual class: inhibitors | 310,000 compounds, 3.5% hits | AID 1490;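 further: the enzyme is Sfp with the accession as filed and its product quenches rhodamine fluorescence; potency means the concentration at half of the fitted maximal effect; 0% = enzyme reaction without inhibitor and -100% = no enzyme wells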
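Fluorescence-quenching assay with 15 nM Sfp, 5 uM rhodamine-CoA and 12.5 uM BHQ-2-labelled ybbR peptide in pH 7.6 Hepes/MgCl2 buffer. Enzyme was pre-incubated with compound for 15 min at room temperature. Rate was taken from the 30-min fluorescence change (525/598 nm).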
FBPA coupling cs: counter-screen for Giardia aldolase inhibitors: coupling enzyme system; coupling enzyme system counterscreen, AmpLite Red fluorescence; activity change, negative = inhibition, % at 58.2 µM, hits read low; 290,000 compounds, 0.67% hits; in the data active means activity change below about -30%
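Coupling enzymes only (glyceraldehyde-3-phosphate) + compound, at 57.5 uM final, 10 min RT; add substrate/coupling/AmpLite Red mix, 20 min RT; fluorescence ex 525/em 598 nm. Actives flag coupling-system interference.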
G9a block: blocks human histone lysine methyltransferase G9a. Q96KQ7. Potency, µM (highest dose often 102 µM), inactives show at the highest dose activity, negative = inhibition, most hits filed as inhibitors. G9a H3K9 monomethylation, AlphaScreen, 2 h. 350,000 compounds, 8.8% hits; further: potency means the concentration at half of the fitted maximal effect; nearly all actives have a fitted effect of over 75% in size
Target sequence (Q96KQ7 913-1193 limits assumed): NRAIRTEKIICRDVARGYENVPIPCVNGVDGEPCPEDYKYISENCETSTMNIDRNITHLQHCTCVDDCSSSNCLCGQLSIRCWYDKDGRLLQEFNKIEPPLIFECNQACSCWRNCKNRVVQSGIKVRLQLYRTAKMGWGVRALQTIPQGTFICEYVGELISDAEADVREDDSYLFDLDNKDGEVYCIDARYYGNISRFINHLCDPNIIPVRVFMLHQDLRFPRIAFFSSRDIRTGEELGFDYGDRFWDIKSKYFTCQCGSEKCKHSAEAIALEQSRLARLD
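Compounds were preincubated with 20 nM G9a for 15 min, after which biotinylated H3K9 peptide (500 nM) and SAM (20 uM) started a 2 h room-temperature reaction. Monomethylated product was quantified by antibody-based AlphaScreen chemiluminescence.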
Tau fibril FP: inhibitors of human tau fibril formation; 280,000 compounds, 0.39% hits; Potency, µM (series often up to 57.7 µM), without a hit: at the highest dose activity, negative = inhibition, hits mostly inhibitors; AID 1468; K18 P301L tau heparin fibrillization, Alexa594 FP, 6 h; P10636; further: potency means the concentration at half of the fitted maximal effect; nearly all actives have a fitted effect of over 55% in size
Target sequence (P10636 561-689 P618L limits assumed): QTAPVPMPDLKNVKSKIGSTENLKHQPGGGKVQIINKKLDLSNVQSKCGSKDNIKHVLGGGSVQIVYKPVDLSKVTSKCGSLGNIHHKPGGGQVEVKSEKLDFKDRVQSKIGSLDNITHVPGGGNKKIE
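Read-out: fluorescence polarization of Alexa 594-labeled tau (0.24 uM), 555 nm excitation, 632 nm emission. Mixtures held 15 uM unlabeled K18 P301L, compound and 20 uM heparin, pH 7 acetate buffer, incubated 6 hr at 37 C.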
Tau fluor counter: counter-screen for tau fibril formation inhibitors; tau K18 P301L Alexa594 fluorescence, heparin fibrillization; Potency, µM (series often up to 57.7 µM), inactives show at the top dose activity change, negative = decrease; 280,000 compounds, 0.93% hits; further: potency means the concentration at half of the fitted maximal effect; nearly all actives have a fitted effect of over 55% in size
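Human tau K18 P301L (15 uM unlabeled, 0.24 uM Alexa 594-labeled) in 100 mM sodium acetate pH 7 with 20 uM heparin, 6 hr at 37 C. ThT 30 uM added, 1 hr ambient; Alexa 594 FP and total fluorescence read at 555/632 nm.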
Tau ThT inhib: tau fibrillization inhibition (ThT binding). P10636. recombinant tau K18 P301L, heparin-induced fibrillization, ThT fluorescence. Potency, µM (titrated, usually from 57.4 µM), for the others: at the highest dose activity, negative = inhibition, actives largely listed as inhibitors. 270,000 compounds, 2.1% hits; further: potency means the concentration at half of the fitted maximal effect; nearly all actives have a fitted effect of over 55% in size
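ThT emission at 510 nm, taken 1 hr after adding 30 uM dye, quantifies aggregates formed when 20 uM heparin acts on human tau K18 P301L for 6 hr at 37 C.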
The depositor's hits bear a star; u = inconclusive; x = no result given; [ ] = dose if it differs, or a comment. Only some compounds are listed: those with a hit (about 11% of all), similar ones and a draw of the others. Unless noted, the call rests on the fitted dose curve; in most records, active means well fitted curve in the direction sought with a large enough effect; inconclusive means small, poorly fitted or top-dose-only effect, or another doubt; inactive means no such curve, though single readings can be large; an effect the other way counts as inactive or inconclusive. Unless noted, on the % scale 0 is the no-effect control and ±100 the full control effect.

SMILES | Sfp inh | FBPA coupling cs | G9a block | Tau fibril FP | Tau fluor counter | Tau ThT inhib
CCCn1c(NCc2ccccc2C)nc2ccccc21 | x | x | 10.2%[59 µM] | 4.4% | -6.1% | -3.2%
CC(=O)c1sc(NC(=O)c2ccc(Br)o2)nc1C | 5.0% | x | 2.2% | x | x | x
CCN1C(=O)C(CC(=O)Nc2ccc(OC)cc2)N(CCc2ccc(OC)cc2)C1=S (stereo unspecified) | 20.0% | -3.9 | -1.6% | u | u | -10.5%
CCCCN(C(=O)c1ccccc1Br)C1CCS(=O)(=O)C1 (stereo unspecified) | x | x | 12.7%[0.501 µM] | x | x | x
Cc1ccc(CCNC(=O)CC2Oc3ccc(C)cc3NC2=O)cc1 (stereo unspecified) | 5.6% | 2.7 | -9.2% | 0.1% | -4.7% | -6.1%
CC1CCCCN1S(=O)(=O)c1ccc(C(=O)N(CCCN(C)C)c2nc3cc4c(cc3s2)OCO4)cc1 (stereo unspecified) | 4.1% | x | 50.1µM* | x | x | x
Cc1cc(C)nc(Nc2cccc(C(F)(F)F)c2)n1 | 5.9% | 4.2 | 50.1µM* | x | x | x
CC(C)c1ccc(Nc2nnns2)cc1 | 20µM* | 0.2 | 10µM* | -4.5% | -6.4% | x
Cn1c2c(c(=O)n(C)c1=O)C(CC(=O)Nc1ccccc1F)C(=O)N2 (stereo unspecified) | -3.9% | 0.0 | u | 0.2% | -7.0% | x
O=C(/C=C/c1ccco1)OCc1nnc(-c2ccc(Cl)cc2)o1 | -84.3% | -3.5 | 44.7µM* | -2.5% | -18.6% | u
C=CCOC(=O)C1=C(C)OC(N)=C(C#N)C1c1c(C)nn(-c2ccccc2)c1Cl (stereo unspecified) | 3.0% | -11.6 | -11.6%[59 µM] | -17.3% | -21.1% | u
O=C(CSc1nc(SCC(=O)NCc2ccccc2)n(-c2ccccc2)n1)NCc1ccccc1 | -6.8% | 1.8 | 25.1µM* | -1.4% | -24.8% | -18.1%
CC(C)C(NC(=O)OCc1ccccc1)C(=O)OCC(=O)NCc1ccco1 (stereo unspecified) | 56.2µM* | 4.3 | -20.6%[59 µM] | 1.3% | -3.7% | u
COc1ccc(OC)c(N/C=C/C(=C(C#N)C#N)N(C)C)c1 | 6.0% | 0.6 | u | 11.0% | -15.9% | -17.5%
O=C(/C=C/c1ccco1)OCc1nnc(-c2ccccc2)o1 | -16.2% | 3.6 | 50.1µM* | 0.7% | -7.6% | -14.0%
Cc1[nH]c2ccc(C(=O)N3CCN(c4ccccc4Cl)CC3)cc2c1C | u | 0.2 | u | x | x | x
Cc1ccc2[nH]c(-c3ccc(F)cc3F)cc(=O)c2c1 | u | -3.6 | u | 7.6%[81.3 µM] | -4.6%[81.3 µM] | -7.2%[81.4 µM]
Cc1ccc(NC(=O)COc2cccc(-n3cnnn3)c2)cc1S(=O)(=O)N1CCOCC1 | x | x | 20.9%[12.7 µM] | x | x | x
CCOC(=O)c1[nH]c2ccc(F)cc2c1NC(=O)c1ccccc1C(=O)O | -14.3% | -2.7 | 14.1µM* | x | x | x
Cc1cc(-n2c(C)cc(C(=O)COc3cccnc3[N+](=O)[O-])c2C)no1 | x | x | 39.8µM* | x | x | x
CC[C@@H]1Cn2c(c3nc(-c4cc(Cl)cc(Cl)c4Cl)nc-3n(C)c2=O)N1 | 15.2% | -0.4 | 9.7%[59 µM] | -2.0% | -26.8% | -22.7%
COC(=O)c1ccc(/C=C/c2ccc3cccc(OC(C)=O)c3n2)cc1 | 17.8µM* | -20.2 | -6.2%[59 µM] | 1.6% | -4.0% | 4.6%
CC(=O)OCCN(C)c1cc(SC(C)C)c2nonc2c1[N+](=O)[O-] | -27.2% | -23.0 | 50.1µM* | -16.5% | u | 14.1µM*
CCOC(=O)C1=C(C)OC(N)=C(C#N)C1c1cccc(C)c1 (stereo unspecified) | -2.6% | 0.7 | 10.5%[0.501 µM] | -9.1% | -5.4% | u
COc1ccccc1N1CCN(C2CCCN(Cc3ccccc3OCCO)C2)CC1 (stereo unspecified) | 8.8% | 3.8 | 79.4µM* | x | x | x
CCOc1ccc(C(=O)Nc2cccc(-c3nc4cc(Cl)cc(Cl)c4o3)c2)cc1 | x | x | 11.2%[59 µM] | 2.7% | -5.3% | -0.4%
N#Cc1ccc(NC(=O)Cn2cnc(S(=O)(=O)N3CCc4ccccc43)c2)cc1 | 16.4% | 0.7 | 21.8% | x | x | x
CN(C)c1ccc(NC(=O)CN2CCN(CC(=O)Nc3ccc(F)cc3)CC2)cc1 | 13.7% | 0.7 | 25.1µM* | 1.1% | -7.8% | -20.5%
CCOC(=O)c1cc(-c2ccc(Cl)cc2)nc2c1c(C)nn2CCC#N | -5.2% | -1.6 | 68.1%[12.7 µM] | 0.2% | -20.3% | -19.0%
